# Measured values reported in article PMC4336329 (PLoS ONE, 2015).
# Screen size: about 310,000 compounds; about 14,000 (4.5%) showed an effect of 50% or more. The effect is printed as a negative number. For the sample, strong results were picked, then their nearest neighbours and some compounds at random.
# Target: human ether-à-go-go-related gene (hERG) potassium channel (human, UniProt Q12809)
# Test: primary screen, population patch clamp on CHO cells stably expressing hERG; higher = less effect of the substance
# 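Further: peak tail current of the secondary pulse compared with the same well before compound.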
# Chain of human ether-à-go-go-related gene (hERG) potassium channel (Q12809 whole entry, looked up): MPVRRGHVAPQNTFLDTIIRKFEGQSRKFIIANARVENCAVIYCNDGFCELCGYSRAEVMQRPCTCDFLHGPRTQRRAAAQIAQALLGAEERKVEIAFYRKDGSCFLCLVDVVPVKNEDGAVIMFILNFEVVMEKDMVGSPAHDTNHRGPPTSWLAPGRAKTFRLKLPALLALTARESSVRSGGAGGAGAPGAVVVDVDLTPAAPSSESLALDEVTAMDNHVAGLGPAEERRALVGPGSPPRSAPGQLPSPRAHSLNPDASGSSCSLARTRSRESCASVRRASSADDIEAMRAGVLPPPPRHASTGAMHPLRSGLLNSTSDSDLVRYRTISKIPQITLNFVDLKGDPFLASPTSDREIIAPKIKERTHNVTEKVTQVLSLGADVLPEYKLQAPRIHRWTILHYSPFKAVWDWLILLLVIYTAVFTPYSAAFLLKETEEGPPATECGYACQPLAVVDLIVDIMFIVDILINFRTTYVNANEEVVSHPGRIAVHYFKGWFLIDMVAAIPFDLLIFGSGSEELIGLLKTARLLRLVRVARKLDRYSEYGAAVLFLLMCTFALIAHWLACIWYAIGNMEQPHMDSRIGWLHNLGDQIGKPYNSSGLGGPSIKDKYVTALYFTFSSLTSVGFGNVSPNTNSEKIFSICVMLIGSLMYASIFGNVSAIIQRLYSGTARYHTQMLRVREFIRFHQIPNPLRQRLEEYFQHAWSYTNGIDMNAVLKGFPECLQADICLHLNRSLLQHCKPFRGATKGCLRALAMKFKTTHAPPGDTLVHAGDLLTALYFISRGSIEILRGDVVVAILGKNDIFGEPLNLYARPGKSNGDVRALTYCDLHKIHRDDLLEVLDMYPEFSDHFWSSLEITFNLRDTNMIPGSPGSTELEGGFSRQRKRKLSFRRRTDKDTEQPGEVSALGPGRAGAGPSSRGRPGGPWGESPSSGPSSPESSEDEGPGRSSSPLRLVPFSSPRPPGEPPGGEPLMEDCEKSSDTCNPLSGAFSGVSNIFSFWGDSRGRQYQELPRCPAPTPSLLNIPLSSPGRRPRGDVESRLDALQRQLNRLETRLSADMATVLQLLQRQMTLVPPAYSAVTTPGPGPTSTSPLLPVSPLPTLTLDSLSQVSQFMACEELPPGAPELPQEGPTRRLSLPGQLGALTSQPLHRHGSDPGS
row,Compound,"hERG current change (%, negative = inhibition) at 10uM"
1,CCn1c(CNC(=O)c2ccco2)nnc1SCC(=O)Nc1ccc(Br)cc1F,-54.8%
2,Cc1ccccc1OCCC(=O)N(Cc1ccccc1)c1c(N)n(Cc2ccccc2)c(=O)[nH]c1=O,-7.3%
3,CCCC(=O)Nc1ccc2c(c1)nc(CCN1CCN(c3ccccn3)CC1)n2C,-25.5%
4,O=C(CN1CCN(c2ccccn2)CC1)Nc1ccc([N+](=O)[O-])cc1C(=O)Nc1ccccc1F,-34.7%
5,COc1cc(C(=O)NNC(=O)c2cc(C)[nH]n2)cc(OC)c1OC,18.8%
6,O=C(c1ccccc1Oc1ccc([N+](=O)[O-])cc1)N1CCOCC1,-52%
7,CCOC(=O)c1oc2ccc(Br)cc2c1NC(=O)CN1CCN(C)CC1,-65.8%
8,CCCNS(=O)(=O)c1ccc2c(c1)CCCN2C(C)=O,-4.81%
9,COc1ccc(NC(=O)CN(C)C(=O)c2ccc(=O)[nH]c2)cc1,21.7%
10,CCOc1ccc(CCNC(=O)CN(C)S(=O)(=O)c2cccs2)cc1OCC,10.2%
11,O=C(NCC1CCCO1)c1ccc2ccccc2n1 (stereo not drawn),-3.04%
12,CCc1ccc(Nc2n[n+](-c3ccccc3)c(-c3ccc(N(CC)CC)cc3)s2)cc1.[Cl-],-36%
13,CCOc1ccc(CN2CCN(CC3=Cc4cccc(OC)c4OC3)CC2CCO)cc1 (stereo not drawn),-83.4%
14,C=CCn1c(SCC(=O)Nc2cc(C)cc(C)c2)nnc1-c1cnccn1,-29.6%
15,CC(CC(=O)Nc1ccccc1)n1ccnc1 (stereo not drawn),-5.07%
16,O=C(Nc1ccc(N2CCN(C(=O)c3ccco3)CC2)cc1)c1ccco1,20.7%
17,Cl.OCCN1CCN(CCOc2ccccc2-c2ccccc2)CC1,-24.1%
18,Cc1ccc(NC(=O)c2ccco2)c(NC(=O)Cc2cccs2)c1,-2.72%
19,COc1ccccc1N1CCN(c2nc3ccccc3nc2C(C#N)C(=O)OC(C)C)CC1 (stereo not drawn),-12%
20,Cc1ccc(S(=O)(=O)CCC(=O)Nc2ccc(Br)cc2)cc1,-7.37%
21,CN1C(C(=O)NCC2CC2)CC2Cn3c(nc4cc(Cl)c(Cl)cc43)C21 (stereo not drawn),-34.3%

row,Compound,"hERG current change (%, negative = inhibition) at 10uM"
1,Cc1ccsc1C(=O)C1CCCN(CCO)C1 (stereo not drawn),5.34%
2,CCOC(=O)C1=C(CN2CCN(C(=O)c3ccco3)CC2)NC(=O)NC1c1ccccc1 (stereo not drawn),-43.7%
3,CN1CCN(c2ccccc2NC(=O)c2ccc([N+](=O)[O-])o2)CC1,-69.6%
4,COc1ccccc1N(CC(=O)NC1CCCC1)S(=O)(=O)c1ccc(C)cc1,-5.82%
5,CC(CN(C)Cc1nc(Cc2cccc(C(F)(F)F)c2)no1)CN1CCCC1 (stereo not drawn),-63.2%
6,O=C1C2=C(C(c3ccccc3)=NCCN2)C(c2cccc([N+](=O)[O-])c2)N1c1ccccc1 (stereo not drawn),-21.3%
7,CC1CN(CC(O)COC(c2ccc(Cl)cc2)c2ccc(Cl)cc2)CC(C)O1.Cl (stereo not drawn),-71.9%
8,COc1ccccc1-n1cc(CN2CCCC(CO)(Cc3cccc(Cl)c3)C2)cn1 (stereo not drawn),-49.5%
9,COc1cc(C(=O)NC(=S)Nc2ccc3c(c2)OCO3)cc(OC)c1OC,12.1%
10,Cc1cc(F)ccc1S(=O)(=O)N1CCCCC1CCNC(=O)C(=O)NCc1ccccn1 (stereo not drawn),-61.4%
11,Cc1ccc(NC(=O)C(CC(C)C)NC(=O)C2CCC(C)CC2)nc1 (stereo not drawn),-6.68%
12,Cc1ccc(C)c(S(=O)(=O)N2CCCC2CNC(=O)C(=O)NC2CC2)c1 (stereo not drawn),-0.659%
13,CN1CCN(CC(=O)Nc2ccc(OC(F)(F)F)cc2)CC1.Cl,-65.1%
14,C=CCNC(=O)C12CC3(C)CC(C)(CC(C)(C3)C1)C2,-11.8%
15,O=C(O)c1ccc2c(c1)C1C=CCC1C(c1cc3c(cc1Br)OCO3)N2 (stereo not drawn),21.2%
16,COc1ccccc1NC(=O)c1cnc2c(-c3ccccc3)c(C)nn2c1C,3.15%
17,CCN(Cc1ccccc1)S(=O)(=O)c1ccc(C(=O)N(CCCN(C)C)c2nc3cc4c(cc3s2)OCO4)cc1.Cl,-45.2%
18,CCOC(=O)N1CCN(c2c(NCCCOC(C)C)c(=O)c2=O)CC1,-19.7%
19,CCc1ccc2[nH]c(=O)c(CN(CCN3CCCC3)C(=O)NC3CCCCC3)cc2c1,-40.9%
20,CCOC(=O)C1CCCN(Cc2ccc(OC)c(OCc3ccccc3)c2)C1 (stereo not drawn),-46.1%
21,CC1CCN(C(=O)COC(=O)c2ccccc2NC(=O)c2ccco2)CC1,-60.9%

row,Compound,"hERG current change (%, negative = inhibition) at 10uM"
1,O=C(CC1NCCc2ccccc21)Nc1ccc(Oc2ccccc2)cc1 (stereo not drawn),-15%
2,CCOC(=O)c1sc(NC(=O)CCN2CCC(C)CC2)c(C(=O)OCC)c1C,9%
3,CC(COc1ccc(/C=C/c2ccccc2)cc1)[N+](C)(C)C.[I-] (stereo not drawn),-9.04%
4,Cc1occc1C(=O)NNC(=O)c1ccccc1F,13%
5,O=c1cc(-c2ccc(O)c(-c3c(O)cc(O)c4c(=O)cc(-c5ccc(O)cc5)oc34)c2)oc2cc(O)cc(O)c12,-7.09%
6,O=C(NCc1ccc(Cl)cc1)C1CCCN(c2ncnc3c2nc2n3CCCCC2)C1 (stereo not drawn),-55.4%
7,O=C(CN1CCN(c2ccccc2F)CC1)c1ccc2c(c1)OCO2,-10.3%
8,CCCc1cc(=O)oc2cc(C)cc(OCC(=O)Nc3ccccn3)c12,13.2%
9,c1ccc(NC2=NCCN2CCCC2CCCCC2)cc1,-47.6%
10,COc1ccc(CN2CCN(CCc3ccccc3)C(CCO)C2)c(Cl)c1OC (stereo not drawn),-60.1%
11,Cc1ccc2c(c1)C(c1ccccc1)N(C(=O)c1ccc(S(=O)(=O)N3CCOCC3)cc1)CC(=O)N2 (stereo not drawn),-19.1%
12,CSc1ncccc1C(=O)NCc1ccccc1Cl,-7.25%
13,CCOC(=O)CNC(=O)c1ccc(C)cc1,4.88%
14,COc1cccc(NC(=O)c2ccc(-c3ccccc3[N+](=O)[O-])o2)c1,-46.1%
15,O=C(NCC1CCCCC1)c1cc(S(=O)(=O)N2CCCCC2)ccc1N1CCOCC1,-7.89%
16,c1ccc2c(c1)Cc1ccccc1O2,14.7%
17,CCN1CCN(C(CNS(=O)(=O)c2ccc(Cl)cc2)c2cccnc2)CC1 (stereo not drawn),-74.2%
18,Cc1ccc(/C(O)=C2/C(=O)C(=O)N(c3ccccn3)C2c2ccc([N+](=O)[O-])cc2)cc1 (stereo not drawn),8.83%
19,O=C(CCCN1C(=O)CSc2ncccc21)N1CCN(Cc2ccccc2)CC1,6.42%
20,CCOC(=O)N1CCC(N(CCN(C)C)C(=S)Nc2ccccc2OC)CC1,-16.2%
21,O=C(NCCC1=CCCCC1)C1CCCN(S(=O)(=O)c2ccccc2)C1 (stereo not drawn),6.97%

row,Compound,"hERG current change (%, negative = inhibition) at 10uM"
1,O=C(CCn1c(=O)oc2ccc(Cl)cc21)N1CCN(c2ccccc2)CC1,-33.8%
2,CC1CN(Cc2cn(C)nc2-c2ccc(Oc3ccccc3)cc2)CCN1C (stereo not drawn),-57.2%
3,CCOc1ncccc1C(=O)OCC(=O)Nc1ccc(C)c(S(=O)(=O)N2CCOCC2)c1,-27%
4,O=c1cc(CSc2ccccc2)nc(-c2ccccc2)[nH]1,6.19%
5,Cc1ccc2c(C(=O)CN3CCCC3)c(C)[nH]c2c1,-6.89%
6,CCCc1cc(C(=O)NC(C)C2CCCO2)cs1 (stereo not drawn),7.72%
7,COc1ccc(NS(=O)(=O)c2cccc3nsnc23)cc1Cl,11.2%
8,C/C(=N\OCC(=O)Nc1cc(C)cc(C)c1)c1ccc2c(c1)OCCO2,-13%
9,COc1ccc(C(=O)C2CCN(CC(=O)Nc3cc(C)cc(C)c3)CC2)cc1,-65.2%
10,CSc1nsc(SC)c1NC(=O)N1CCCCC1,2.74%
11,CCc1cc2cc(C)cc(C)c2nc1SCC(=O)N1CCN(C(=O)c2ccco2)CC1,-16.2%
12,CCOC(=O)N1CCN(C(=O)CN(C2CCCCC2)S(=O)(=O)c2ccc(Cl)cc2)CC1,-47.8%
13,CCOC(=O)c1c(NC(=S)Nc2ccc(OCC)cc2)sc2c1CCN(C)C2,-70.4%
14,CCc1ccc(C(=O)C(C)OC(=O)C2COc3ccccc3O2)cc1 (stereo not drawn),-18.9%
15,CC(=O)Nc1ccc(C(=O)NCCc2ccccc2)cc1,12.9%
16,O=C(C[n+]1cccc(NC(=O)c2ccccc2)c1)c1ccc(NC(=O)c2ccccc2)cc1.[Br-],1.37%
17,CC(C)C(=O)Nc1nnc(SCc2cccc(F)c2)s1,-8.88%
18,CC(C)CC(=O)N1CCN(c2ccc([N+](=O)[O-])cc2Cl)CC1,-59.9%
19,COc1ccc(N/C=C(\C#N)S(=O)(=O)c2ccc(Cl)cc2)c(OC)c1,-8.9%
20,COc1ccc(-n2c(Cc3cccn3C)nnc2SCC(=O)Nc2ccccc2F)cc1,-53.7%
21,CCNC(=O)N1CCCC(C(=O)c2ccc(C(F)(F)F)cc2)C1 (stereo not drawn),-23.4%
